About 3,800 (1.2%) of roughly 310,000 compounds were called active.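 Rule for the calls: active = ratio B-score over 3 SD below the library mean, with starting fluorescence within 5 SD of its mean; inactive = the rest, inconclusive results apart.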 Only a selection was taken, and actives are over-represented in it overall.

In the test the target is Potassium channel subfamily K member 9 (Homo sapiens) (UniProt Q9NPC2). The experiment in a line: blockers of human TASK-3 (KCNK9) channel – HEK293 cells, thallium flux, primary screen (AID 488922).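 For B-score: negative B-score means less thallium flux so channel inhibition.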 Particulars: HEK293 KCNK9, FluxOR thallium flux fluorescence, at 10 µM; hits give low values.
Sequence of Potassium channel subfamily K member 9 (Homo sapiens) (Q9NPC2 whole entry, looked up): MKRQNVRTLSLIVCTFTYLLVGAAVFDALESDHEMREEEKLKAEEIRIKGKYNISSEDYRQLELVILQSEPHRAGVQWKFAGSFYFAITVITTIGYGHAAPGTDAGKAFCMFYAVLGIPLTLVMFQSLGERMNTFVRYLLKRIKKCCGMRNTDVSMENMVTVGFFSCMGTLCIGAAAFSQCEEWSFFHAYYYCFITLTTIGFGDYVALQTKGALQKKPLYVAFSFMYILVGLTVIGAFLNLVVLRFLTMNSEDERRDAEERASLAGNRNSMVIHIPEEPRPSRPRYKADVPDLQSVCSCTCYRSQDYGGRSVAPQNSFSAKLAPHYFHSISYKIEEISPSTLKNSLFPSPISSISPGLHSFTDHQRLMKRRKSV
For `Cc1ccc(OCC(=O)Nc2ccc(NC(=O)c3cccs3)cc2)c(C)c1`, the B-score entry is “inactive”. The value for `COC(=O)Nc1ncc(CN2CCCCC2)s1` was “inactive”; that for `CCCCn1c(=O)c(C(C)=O)c(O)c2ccccc21` was “inactive”. For the molecule `Cc1c(C(=O)NCC2CCCO2)sc2nc(-c3ccccc3)cn12` (centres undefined), the B-score result is “inactive”.

As to `CCCC(c1nnnn1C(C)(C)C)N1CCN(Cc2ccccc2)CC1` (centres undefined), the B-score result is “inactive”. With `CCOc1c(OC)cccc1C(=O)NCC1(c2ccccc2)CCCC1`, the B-score entry was “inactive”. The value for `CCC1C(=O)NCCN1C(=O)c1ccc2nc(Cc3ccc(OC)cc3)oc2c1` (centres undefined) was “inactive”; that for `Cc1cc2ccccn2c1C(=O)c1cccc(F)c1` was -13.4 (active); that for `CN(C)N=Nc1ccc2nc[nH]c2c1` was “inactive”.

For `COc1ccc(C(=O)Nc2ccccc2C(=O)NCc2ccco2)cc1`, the B-score result was “inactive”.

As to `COc1ccc(-c2csc(-c3cccs3)n2)cc1OC`, the B-score result was “inactive”. Consider `O=C(NCc1cc(F)cc(C(F)(F)F)c1)C1CCC(=O)N(C2CCCC2)C1` (centres undefined), for which the B-score result was “inactive”.

With `S=c1nc2ccccc2c2nc(-c3cccnc3)[nH]n12`, the B-score result is “inactive”.

For `O=C(Nc1ccccc1Cl)Nc1cccc2cccnc12`, the B-score result is “inactive”.

Take `CCc1cccc(C)c1N(C(=O)Cn1c(CO)nc2ccccc21)C(C)COC` (centres undefined): the B-score is -9.35 (active). For the molecule `CCOC(=O)N1CCC(N(CCOC)C(=O)Nc2ccc(C)c(C)c2)CC1`, the B-score result was “inactive”. For `Cc1ccc(Cn2cc(C(=O)NN)c(=O)c3ccc(F)cc32)cc1`, the B-score result was “inactive”. In the case of `Clc1ccc(COn2c(-c3ccc(Cl)cc3Cl)nc3ncccc32)cc1` it was -10.6 (active); in that of `O=C(N/N=C/c1ccccn1)c1cccc(NC(=O)c2ccc(Cl)cc2)c1`, -8.92 (active).

Take `O=C(CSc1ncn[nH]1)NCc1ccc2c(c1)OCO2`: the B-score entry is “inactive”.

In the case of `N#CCOc1ccc(C2=NO[C@@H]3[C@@H]4C[C@@H]([C@H]5C(=O)N(c6ccc7c(c6)OCO7)C(=O)[C@@H]45)[C@H]23)cc1`, the B-score result was “inactive”. The value for `Cc1csc(=Nc2ccccc2)n1CCO` was “inactive”; that for `COc1ccc2c(CC(=O)N3CCc4cc(OC)c(OC)cc4C3)coc2c1` was “inactive”. On to `CCOc1ccc(-n2c(SCC(=O)NC3CCS(=O)(=O)C3)nnc2-c2cccnc2)cc1` (centres undefined), for which the B-score entry was “inactive”. For the molecule `O=C(Nc1ccc(Oc2ccccc2)cc1)c1ccco1`, the B-score is -10.1 (active).

In the case of `N/C(Cc1ccc([N+](=O)[O-])cc1)=N\OC(=O)COc1ccc2ccccc2c1`, the B-score was -7.84 (active). In the case of `COc1ccc(/C=N/NC(=O)c2ccccc2)cc1OS(=O)(=O)c1ccccc1` it was “inactive”. In the case of `CC(=O)N[C@@H](C)C(=O)N1CCC(n2nccc2NC(=O)CCCc2ccccc2)CC1` it was “inactive”. Regarding `CCOC(=O)c1ccc(S(=O)(=O)N(CCO)Cc2cc3cc(OC)c(OC)cc3[nH]c2=O)cc1`, the B-score result was “inactive”.

(Values after PubChem BioAssay AID488922 (Johns Hopkins Ion Channel Center, 2010).)
